Calls of active or inactive are those of the source. Unless noted, the rule behind the calls is not given here.

14 molecules from PubChem BioAssay can be followed below.

Experiment [1] concerns XIP peptide (Xip251-270) binding. Put plainly: XIP fragment 251-270 binding compounds – biochemical, small-molecule microarray, fluorescence 635/667 nm, 0.1 µg/mL protein, primary screen (AID 1182). Conditions: fluorescent protein binding, 635 nm, higher = more signal, called active from +8 up or from −8 down.
A further experiment deals with XIP peptide (Xip251-270). Nature of the experiment: compounds binding XIP fragment 251-270 – biochemical, small-molecule microarray, fluorescence 635/667 nm, 0.5 µg/mL protein, primary screen (AID 1183). The note with it: fluorescence 635 nm, higher = more signal.
Experiment [2] can be described thus: blood-stage malaria parasite viability loss – strain 3D7, DAPI fluorescence, 100 nL, primary screen (AID 1184).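 Note: parasites grown inside human red blood cells in medium with human serum.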 The note with it: P. falciparum 3D7 growth, 3 d, higher = more signal.
For experiment [3], the target named is Homeobox protein Hox-A13 (Mus musculus) (UniProt Q62424). Put plainly: disruptors of Hoxa13 oligonucleotide interaction – biochemical, fluorescence polarization, labeled oligonucleotide, primary screen (AID 1185). Conditions: Hoxa13:DNA binding, 15 min, higher = more signal, called active from +8 up or from −8 down. On the technique in general: Polarisation of emitted light reports the rotation of a fluorescent probe.
Sequence of Homeobox protein Hox-A13 (Mus musculus) (Q62424 whole entry, looked up): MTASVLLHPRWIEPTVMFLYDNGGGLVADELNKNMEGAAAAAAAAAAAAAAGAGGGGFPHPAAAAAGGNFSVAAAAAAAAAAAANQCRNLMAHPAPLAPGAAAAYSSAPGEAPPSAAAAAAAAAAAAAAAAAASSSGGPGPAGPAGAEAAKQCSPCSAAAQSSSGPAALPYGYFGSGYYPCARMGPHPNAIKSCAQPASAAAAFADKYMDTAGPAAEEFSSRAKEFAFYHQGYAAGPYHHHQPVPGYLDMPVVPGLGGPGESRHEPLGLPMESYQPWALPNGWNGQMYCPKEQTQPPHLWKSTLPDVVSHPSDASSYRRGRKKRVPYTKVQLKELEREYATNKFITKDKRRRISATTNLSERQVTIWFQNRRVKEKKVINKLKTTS

Experiment [4] can be described thus: blockers of DNA damage checkpoint Chk1 activation – imaging, HeLa, hydroxyurea, phospho-Chk1 antibody, percent positive cells, primary screen (AID 1186). The note with it: hydroxyurea-induced phospho-Chk1 immunofluorescence imaging, higher = more signal.
A short description of experiment [5]: blockers of DNA damage checkpoint Chk1 activation – imaging, HeLa, hydroxyurea, phospho-Chk1 nuclear intensity, primary screen (AID 1187). The note with it: hydroxyurea-induced phospho-Chk1 immunofluorescence imaging, higher = more signal.

Regarding `CC1CC/C=C\[C@H]2OC34C=CCN(C(C)(C)C)C(=O)[C@H]3N(CCO)C(=O)[C@@H]4C2C(=O)O1` (some centres undefined), the composite z-score in experiment [1] is -0.892 (inactive); with XIP peptide (Xip251-270) it was 0.833. The z-score was -0.162 in experiment [2], -5.01 (inactive) in experiment [3], -0.878 (inactive) in experiment [4] and -0.798 (inactive) in experiment [5].

As to `COCCOC(=O)N1C(=O)[C@@]2(c3ccccc31)[C@H](C(=O)N1CCc3cc(OC)c(OC)cc3C1)[C@H]1C(=O)O[C@H](c3ccccc3)[C@H](c3ccccc3)N1[C@@H]2c1ccc(OCCO)cc1`, the composite z-score in experiment [1] was 2.52 (inactive); in the experiment with XIP peptide (Xip251-270), 0.8. In addition, the z-score is -2.33 in experiment [2], 1.9 (inactive) in experiment [3], 0.111 (inactive) in experiment [4] and 0.55 (inactive) in experiment [5].

In the case of `C=CCN1C(=O)[C@@]2(CC=C)N=C(c3ccc(OCCCO)cc3)O[C@H]2c2ccccc21`, the composite z-score is 0.881 (inactive) in experiment [1] and 0.751 with XIP peptide (Xip251-270). The z-score was -1.99 in experiment [2], -2.65 (inactive) in experiment [3], -0.772 (inactive) in experiment [4] and -0.86 (inactive) in experiment [5].

With `COc1ccc(C(=O)Nc2ccc(CN3C(=O)[C@]4(O[C@H](CCO)[C@@H]([Si](C)(C)c5ccc(OC)cc5)[C@@H]4C)c4ccccc43)cc2)cc1`, the composite z-score in experiment [1] was 2.8 (inactive); with XIP peptide (Xip251-270) it was 0.618. Further, the z-score in experiment [2] is -2.82; in experiment [3] it was -0.677 (inactive); in experiment [4] it was -0.02 (inactive); in experiment [5] it was 0.458 (inactive).

Turning to `O=C(OCc1ccccc1)C1=CCC2c3[nH]c4ccccc4c3C(=O)C1N2S(=O)(=O)c1ccccc1[N+](=O)[O-]` (centres undefined), the composite z-score in experiment [1] was -0.0884 (inactive); in the experiment with XIP peptide (Xip251-270), -0.0191. Moreover, the z-score is -1.07 in experiment [2], -1.47 (inactive) in experiment [3], -0.824 (inactive) in experiment [4] and -1.44 (inactive) in experiment [5].

As for `C=C[C@H](CO[Si](CC)(CC)CC)N(Cc1ccc(OC(C)=O)c(OC)c1)S(=O)(=O)c1ccc(Br)cc1`, the values for the composite z-score (in experiment [1]; with XIP peptide (Xip251-270)) were 1.38 (inactive) and 0.88, respectively. The z-score in experiment [2] is 0.378; in experiment [3], 0.476 (inactive); in experiment [4], -0.528 (inactive); in experiment [5], -0.508 (inactive).

As for `C[N+](C)(C)CCCCNC(=O)[C@@H]1C[C@@H]2C(=O)N[C@@H](Cc3ccccc3)C(=O)N2[C@@H]1c1cccc(OCCO)c1`, the composite z-score is 1.09 (inactive) in experiment [1] and 0.645 with XIP peptide (Xip251-270). The z-score is -0.421 in experiment [2], -2.57 (inactive) in experiment [3], 0.367 (inactive) in experiment [4] and 0.276 (inactive) in experiment [5].

With `COC(=O)[C@@]1(Cc2ccc(F)cc2)[C@H]2c3cc(C(=O)N4CCCC4)n(CCCNc4ncc(C(F)(F)F)cc4Cl)c3C[C@H]2CN1C(=O)c1ccccc1`, the composite z-score in experiment [1] was 0.1 (inactive); in the experiment on XIP peptide (Xip251-270), 0.716. Also, the z-score in experiment [2] was -1.41; in experiment [3], -4.2 (inactive); in experiment [4] it was 0.919 (inactive); in experiment [5], 0.259 (inactive).

Turning to `C#C[C@H](O[Si](C#Cc1ccc(Oc2ccccc2)cc1)(C(C)C)C(C)C)c1ccccc1`, the composite z-score in experiment [1] is 0.359 (inactive); in the experiment on XIP peptide (Xip251-270), -0.418. In addition, the z-score in experiment [2] is -1; in experiment [3], -1.04 (inactive); in experiment [4] it was 0.179 (inactive); in experiment [5] it was -0.049 (inactive).

Take `O=C1[C@@]23C=C(Br)[C@H](C[C@@H]2CCOC3)[C@@]12CO2`: the composite z-score in experiment [1] is 0.792 (inactive); with XIP peptide (Xip251-270) it was -0.377. In addition, the z-score is 1.37 in experiment [2], 0.0303 (inactive) in experiment [3], -0.259 (inactive) in experiment [4] and -0.561 (inactive) in experiment [5].

Consider `C[N+](C)(C)CCCC[C@@H]1NC(=O)[C@H]2C[C@@H](C(=O)NCCCCCCNC(=O)CS)[C@@H](c3cccc(OCCO)c3)N2C1=O`, for which the composite z-score was 0.173 (inactive) in experiment [1] and 0.487 in the experiment on XIP peptide (Xip251-270). For the same molecule, the z-score in experiment [2] was -0.135; in experiment [3], -1.87 (inactive); in experiment [4], 0.964 (inactive); in experiment [5], 1.2 (inactive).

On to `CC(C)=CCN[C@H](CO)c1ccccc1`, for which the composite z-score in experiment [1] is -0.0202 (inactive); in the experiment with XIP peptide (Xip251-270), -0.319. In addition, the z-score is -1.72 in experiment [2], 0.039 (inactive) in experiment [3], 0.257 (inactive) in experiment [4] and -0.0254 (inactive) in experiment [5].

With `CCC[C@@H]1C[C@@]1(CCC)[C@@H](NS(=O)(=O)c1cccc2cccnc12)c1ccc(Cl)cc1`, the composite z-score was 0.0535 (inactive) in experiment [1] and -0.271 with XIP peptide (Xip251-270). The z-score in experiment [2] is -0.586; in experiment [3] it was -0.392 (inactive); in experiment [4] it was 0.555 (inactive); in experiment [5], 0.618 (inactive).

Turning to `CCOC(=O)C[C@H]1[C@H](OC(=O)c2ccc(-c3ccccc3)cc2)[C@@H](NC(=O)Cc2ccc(OC)cc2)c2cc(OCCCO)ccc2N1C(=O)c1ccccc1`, the values for the composite z-score (in experiment [1]; in the experiment on XIP peptide (Xip251-270)) were -0.243 (inactive) and -0.464, respectively. Further, the z-score in experiment [2] is -0.791; in experiment [3], -2.14 (inactive); in experiment [4] it was 0.2 (inactive); in experiment [5], 0.106 (inactive).
